RECQ1 helicase: inhibitors of human RECQ1 DNA helicase; Potency, µM (doses to about 57.3 µM), for the others: top-dose activity, negative = inhibition, actives largely listed as inhibitors; RECQ1 DNA unwinding, red fluorescence kinetic read; P46063; 240,000 compounds, 0.54% hits;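 further: plate controls were vehicle for no effect and no enzyme for full effect; nearly all actives have a fitted effect of over 30% in size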
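50 nM RECQ1T1 preincubated 15 min with compound in Tris pH 8.0 buffer with MgCl2, DTT, Tween-20 and 2.5 ug/ml poly(dI-dC); started with 200 nM TAMRA/BHQ-2 forked duplex and 2 mM ATP. Unwinding read as fluorescence (525/598 nm), two reads 2 h apart.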
L3MBTL1 inh: blocks human L3MBTL1; AID 485360; 230,000 compounds, 0.66% hits; Potency, µM (highest dose often 57.1 µM), without a hit: at the top dose activity, negative = inhibition, most hits filed as inhibitors; Q9Y468; AlphaScreen L3MBTL1–H3K9me1 peptide binding; further: on the % scale 0 is the no-effect control and ±100 the full control effect; nearly all actives have a fitted effect of over 60% in size
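AlphaScreen assay: L3MBTL1 (50 nM final) was preincubated 30 min at room temperature with biotinylated H3(1-15)K9me1 peptide (75 nM final), then 30 min with library compounds; streptavidin donor and nickel chelate acceptor beads (10 ug/mL final) added, 30 min dark.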
BLM helicase inh-1: inhibitors of human Bloom syndrome helicase BLM. P54132. recombinant BLM DNA unwinding, fluorescence dequenching. Potency, µM (titrated, usually from 56.1 µM), inactives show top-dose activity change, negative = inhibition, hits mostly inhibitors. 350,000 compounds, 0.2% hits. AID 2528;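 further: plate controls were vehicle for no effect and no enzyme for full effect; nearly all actives have a fitted effect of over 35% in size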
FEN1 inh-1: inhibitors of human flap endonuclease 1. Potency, µM (titrated, usually from 114 µM), for the others: at the top dose activity change, negative = inhibition, actives largely listed as inhibitors. 390,000 compounds, 0.35% hits. P39748. AID 588795. Recombinant FEN1 flap cleavage, fluorescence, 15 min; further: on the % scale 0 is the no-effect control and ±100 the full control effect; nearly all actives have a fitted effect of over 65% in size
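In this screen, 50 nM flap DNA substrate was added to 10 nM FEN1 pretreated with compound for 15 min at room temperature; cleavage was followed with reads at 0 and 15 min, and Hill fitting gave concentration–response parameters.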
WRN helicase inh-1: inhibitors of human WRN helicase | 360,000 compounds, 0.46% hits | Potency, µM (highest dose often 114 µM), inactives show at the top dose activity change, negative = inhibition, usual class: inhibitors | AID 651768 | WRN helicase unwinding, fluorescent forked duplex, kinetic | Q14191; further: on the % scale 0 is the no-effect control and ±100 the full control effect; nearly all actives have a fitted effect of over 55% in size
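Fluorescence dequenching readout, ex 525 nm/em 598 nm, kinetic mode: forked duplex DNA (100 nM final) with adjacent fluorophore and quencher unwound by WRN (20 nM final) with 2 mM ATP. Compound preincubation 15 min, room temperature.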
APE1 inh: APE1 (human) endonuclease inhibition; Potency, µM (series often up to 65.8 µM), for the others: top-dose activity change, negative = inhibition, usual class: inhibitors; recombinant APE1, TAMRA/BHQ-2 abasic DNA cleavage fluorescence; 350,000 compounds, 0.35% hits; P27695;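 further: plate controls were vehicle for no effect and reference inhibitor for full effect; nearly all actives have a fitted effect of over 55% in size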
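Step 1: APE1 (0.75 nM) with compound, 15 min RT. Step 2: add 50 nM fluorophore/quencher THF duplex. Step 3: three fluorescence reads 60 s apart (525/598 nm); read 3 minus read 1 = reaction progress.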
FEN1 inh-2: confirmation of human FEN1 inhibitors. AID 720498. FEN1 flap cleavage, TAMRA/BHQ2 fluorogenic DNA substrate. 880 compounds, 79% hits. shares compounds with FEN1 inh-1. Potency, µM, actives largely listed as inhibitors; further: nearly all actives have a fitted effect of over 60% in size
WRN helicase inh-2: WRN helicase inhibition, cherry-pick retest; shares compounds with WRN helicase inh-1; WRN helicase DNA unwinding, fluorescence kinetic; Potency, µM (doses to about 57.1 µM), for the others: top-dose activity, negative = inhibition, actives largely listed as inhibitors; 610 compounds, 63% hits; AID 720497; further: nearly all actives have a fitted effect of over 65% in size
TO displacement: binds DNA, flagged in WRN inhibitor counterscreen | shares compounds with WRN helicase inh-1 | Potency, µM (series often up to 57.1 µM), inactives show at the top dose activity change, negative = inhibition, most hits filed as inhibitors | thiazole orange DNA binding displacement, fluorescence | 610 compounds, 10% hits;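 further: drop in dye fluorescence marks compound binding to DNA; on the % scale 0 is the no-effect control and ±100 the full control effect; nearly all actives have a fitted effect of over 60% in size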
BLM helicase inh-2: blocks human BLM helicase in WRN counterscreen | shares compounds with WRN helicase inh-1 | Recombinant BLM helicase DNA unwinding, red fluorescence | Potency, µM (top dose mostly 57.1 µM), for the others: at the highest dose activity change, negative = inhibition, hits mostly inhibitors | 610 compounds, 60% hits; further: nearly all actives have a fitted effect of over 60% in size
* = called active by the depositor; i = inactive; ? = inconclusive; · = no result given; [ ] = remark or other dose. Compounds with a hit are over-represented: about 1% of the library has one in this group of screens. The call rests on the fitted dose curve; in most records, active means well fitted curve in the direction sought with a large enough effect; inconclusive means small, poorly fitted or top-dose-only effect, or another doubt; inactive means no such curve, though single readings can be large; an effect the other way counts as inactive or inconclusive. Potency means the concentration at half of the fitted maximal effect.

SMILES | RECQ1 helicase | L3MBTL1 inh | BLM helicase inh-1 | FEN1 inh-1 | WRN helicase inh-1 | APE1 inh | FEN1 inh-2 | WRN helicase inh-2 | TO displacement | BLM helicase inh-2
COc1ccc(/C=C/c2cnccn2)cc1OC | · | · | · | -3% | · | · | · | · | · | ·
O=C(CCN1C(=O)/C(=C/c2ccco2)SC1=S)Nc1ccc(C(=O)O)c(O)c1 | · | · | -8% | 35µM* | 45µM* | 21µM* | 85* | 17µM* | -28% | 22µM*
COc1cc(NS(=O)(=O)c2ccc(NC(=S)NC(=O)/C=C/c3ccco3)cc2)ncn1 | i | ? | 3% | 13µM* | 14µM* | ? | 60* | 15µM* | -22% | 15µM*
O=C(COC(=O)c1ccccc1)Nc1ncc([N+](=O)[O-])s1 | · | 3.5µM* | · | 45µM* | 3µM* | 3.4µM* | 67* | 3.4µM* | 24µM* | 1.1µM*
N#CNC(=O)c1ccc(-n2cccc2/C=C2\NC(=O)N(CC(=O)Nc3cccc(F)c3)C2=O)cc1 | · | · | · | · | · | · | 34* | 11µM* | 9.6µM* | 4.8µM*
CCN(CC)CCCNc1nc2ccccc2c2[nH]c3ccc(OC)cc3c12 | · | · | · | 3.5µM* | 25µM* | · | 2.7* | 6.8µM* | ? | ?
O=C1c2cccc(NCCCNCCO)c2C(=O)c2cccc(NCCCNCCO)c21 | · | · | · | 3.5µM* | 10µM* | · | 4.3* | 1.1µM* | 0.86µM* | 1.7µM*
Cc1ccc(CN(Cc2ccco2)c2cnc(S(C)(=O)=O)nc2C(=O)Nc2ccc(Br)cc2)o1 | · | · | -6% | 0% | · | · | · | · | · | ·
O=C(O)CCCNc1cc(N2CCN(C3CCCCC3)CC2)c2noc3c2c1C(=O)c1ccccc1-3 | · | · | -22% | ? | · | · | ? | 6.8µM* | 422% | 6.1µM*
CC(C)[C@H](NC(=O)[C@H](CC(=O)O)NC(=O)CNC(=O)[C@@H](N)CCCN=C(N)N)C(=O)O | -6% | · | -3% | · | · | 0% | · | · | · | ·
O=C(Nc1cccnc1)c1cnn2c1NC(=C1CC1)C=C2C(F)F | · | · | · | · | · | 41% | · | · | · | ·
COCCN(C(=O)COC(=O)COc1ccc2c(c1)CCC2)c1c(N)n(Cc2ccccc2)c(=O)[nH]c1=O | · | 9% | · | 9% | -1% | -7% | · | · | · | ·
CN1/C(=C\C=C2/C(=O)Oc3ccccc3C2=O)C(C)(C)c2ccccc21 | -7% | -11% | · | 35µM* | 27µM* | -4% | 19* | 15µM* | · | i
CC(C)Cc1ccc(CN2CCCC(NC(=O)CCN3CCCCC3=O)C2)cc1 (stereo not given) | · | · | 1% | -2% | 5% | 32% | · | · | · | ·
O=C(Nc1scc(-c2ccc(F)cc2)c1C(=O)O)c1ccco1 | i | · | 1% | 14% | -28% | -1% | · | · | · | ·
Cc1ccc(CS(=O)(=O)c2cn(CC(=O)N(C)c3ccccc3)c3ccccc23)cc1 | · | · | -15% | -1% | · | · | · | · | · | ·
CC(=O)N1[C@H](Cc2ccccc2)C=C[C@]1(C)C(=O)O | i | · | 2% | · | · | -5% | · | · | · | ·
CC(C)(C)n1ncc2c(=O)n(Cc3cccc(-c4ccccc4)c3)cnc21 | · | · | · | 6% | · | -4% | · | · | · | ·
Cc1cc(C)n(-c2ccc([N+](=O)[O-])cc2-c2nn[nH]n2)n1 | -11% | · | 4% | -1% | 2% | 10% | · | · | · | ·

Compound activity (PubChem BioAssay)
